Several values for one entry are separate records, joined by “and”; a condition that tells them apart may be missing. Equal entries are not always repeated. Results filed as inconclusive are left out. Activity calls are given as the source filed them. Calls follow the shape of the dose curve; as a rule, active = well fitted curve in the direction sought with a large enough effect; inconclusive = small, poorly fitted or top-dose-only effect, or another doubt; inactive = no such curve, though single readings can be large; an effect the other way counts as inactive or inconclusive.
Experiment: qHTS of pediatric cancer cell lines to identify multiple opportunities for drug repurposing: Confirmatory screen for BT-12 cells (AID 1347112); also: nearly all actives have a fitted effect of over 55% in size
Conditions: BT-12 rhabdoid tumor cells, viability; series mostly up to 45.9 µM; activity change, negative = cytotoxic: at the top concentration
Method in brief: (§1)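 Cells (500-1,000/well) in growth media were settled 5 h at 37 degrees C, then given compounds for 48 h. Viability was read as CellTiter-Glo luminescence. Primary runs used MIPE at 11 points (0.78 nM-46 µM) and NPC at 8 points (0.59 nM-46 µM); follow-ups used 11 points.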
With C[C@H]1O[C@@H](O[C@H]2[C@@H](O)C[C@H](O[C@H]3[C@@H](O)C[C@H](O[C@H]4CC[C@@]5(C)[C@H](CC[C@@H]6[C@@H]5CC[C@]5(C)[C@@H](C7=CC(=O)OC7)CC[C@]65O)C4)O[C@@H]3C)O[C@@H]2C)C[C@H](O)[C@@H]1O the Potency was 185 nM (active). In the case of COC[C@@H](NC(C)=O)C(=O)NCc1ccccc1, the “activity change, negative = cytotoxic” value is reported as -1.51% (inactive). In the case of C=C(C)[C@H]1Cc2c(ccc3c2O[C@@H]2COc4cc(OC)c(OC)cc4[C@@H]2C3=O)O1, the Potency is reported as 2610 nM (active). In the case of O=P1(NCCCl)OCCCN1CCCl (stereo not drawn), the “activity change, negative = cytotoxic” value is reported as -2.59% (inactive). In the case of C[C@@H]1O[C@@H](O[C@H]2C[C@@H](O)[C@]3(CO)[C@H]4[C@H](O)C[C@]5(C)[C@@H](C6=CC(=O)OC6)CC[C@]5(O)[C@@H]4CC[C@]3(O)C2)[C@H](O)[C@H](O)[C@H]1O, the Potency is reported as 131 nM (active) and 147 nM (active). In the case of C[C@@H]1[C@@H](C(=O)C[C@H]2O[C@@H]3O[C@]4(C)CC[C@@H]5[C@H](C)CC[C@@H]([C@H]2C)[C@@]35OO4)O[C@@H]2O[C@]3(C)CC[C@H]4[C@H](C)CC[C@@H]1[C@@]24OO3, the Potency is reported as 14700 nM (active). In the case of Cn1cc(C2=C(c3cn(C4CCN(Cc5ccccn5)CC4)c4ccccc34)C(=O)NC2=O)c2ccccc21, the “activity change, negative = cytotoxic” value is reported as -22.5% (inactive). For Cn1c(CCCC(=O)O)nc2cc(N(CCCl)CCCl)ccc21, the “activity change, negative = cytotoxic” value was 0.099% (inactive). For C[C@@H]1[C@@H](CC(C[C@H]2O[C@@H]3O[C@]4(C)CC[C@@H]5[C@H](C)CC[C@@H]([C@H]2C)[C@@]35OO4)C[S+](=O)([O-])c2ccc(COC(=O)N(C)C)cc2)O[C@@H]2O[C@]3(C)CC[C@H]4[C@H](C)CC[C@@H]1[C@@]24OO3 (stereo partly drawn), the Potency was 657 nM (active).

Experiment: qHTS of pediatric cancer cell lines to identify multiple opportunities for drug repurposing: Confirmatory screen for LAN-5 cells (AID 1347113); also: nearly all actives have a fitted effect of over 65% in size
Conditions: LAN-5 neuroblastoma cell viability; series mostly up to 45.9 µM; activity change, negative = cytotoxicity: at the top concentration
Method in brief: as §1
In the case of N[C@@H](Cc1ccc(N(CCCl)CCCl)cc1)C(=O)O, the Potency is reported as 5.22 µM (active). In the case of C[C@H]1O[C@@H](O[C@H]2[C@@H](O)C[C@H](O[C@H]3[C@@H](O)C[C@H](O[C@H]4CC[C@@]5(C)[C@H](CC[C@@H]6[C@@H]5CC[C@]5(C)[C@@H](C7=CC(=O)OC7)CC[C@]65O)C4)O[C@@H]3C)O[C@@H]2C)C[C@H](O)[C@@H]1O, the Potency is reported as 0.233 µM (active). For COC[C@@H](NC(C)=O)C(=O)NCc1ccccc1, the “activity change, negative = cytotoxicity” value was 25.3% (inactive). With C=C(C)[C@H]1Cc2c(ccc3c2O[C@@H]2COc4cc(OC)c(OC)cc4[C@@H]2C3=O)O1 the Potency was 1.17 µM (active). For O=P1(NCCCl)OCCCN1CCCl (stereo not drawn), the “activity change, negative = cytotoxicity” value was 13.5% (inactive). In the case of C[C@@H]1O[C@@H](O[C@H]2C[C@@H](O)[C@]3(CO)[C@H]4[C@H](O)C[C@]5(C)[C@@H](C6=CC(=O)OC6)CC[C@]5(O)[C@@H]4CC[C@]3(O)C2)[C@H](O)[C@H](O)[C@H]1O, the Potency is reported as 329 nM (active) and 414 nM (active). For Cn1c(CCCC(=O)O)nc2cc(N(CCCl)CCCl)ccc21, the “activity change, negative = cytotoxicity” value was -12.2% (inactive). For O=c1[nH]c2ccccc2n1CCCN1CCC(n2c(=O)[nH]c3cc(Cl)ccc32)CC1, the Potency was 9.27 µM (active). In the case of C[C@@H]1[C@@H](CC(C[C@H]2O[C@@H]3O[C@]4(C)CC[C@@H]5[C@H](C)CC[C@@H]([C@H]2C)[C@@]35OO4)C[S+](=O)([O-])c2ccc(COC(=O)N(C)C)cc2)O[C@@H]2O[C@]3(C)CC[C@H]4[C@H](C)CC[C@@H]1[C@@]24OO3 (stereo partly drawn), the Potency is reported as 1.04 µM (active).

Reference: PubChem BioAssay (NCATS)
% is scaled to controls: 0 for no effect and ±100 for the full control effect; potency is read from the fitted curve at half-maximal effect.
